What was measured:
Test in all cases: log2 ratio of Biotin-Ahx-Ub-VS probe labelling (fragment/DMSO); higher = less target engagement (more negative = stronger competition), active = hit call of the paper (q ≤ 0.05, log2 ratio ≤ -1)
Settings in all cases: compound concentration: 200 uM; treatment time: 3 h
USP34 = USP34 (UniProt Q70CQ2)
Summary of the method: (§1)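 Labelling with Biotin-Ahx-Ub-VS (0.5 µM final, 1 h) followed a 3 h triplicate treatment of HEK293T lysate (495 µg per sample, Tris/CHAPS/IGEPAL buffer with protease inhibitors) with fragment at 200 µM or vehicle. Labelled DUBs were NeutrAvidin-enriched, digested with LysC and trypsin, and run by diaPASEF LC-MS/MS. The values, average log2 fragment/vehicle ratios by unpaired t-test, come from global-median-normalised Spectronaut label-free quantities. Proteins with ≥2 unique peptides were used.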

USP36 = molecular target: T1, USP36 (UniProt Q9P275)
T1 sequence (whole entry): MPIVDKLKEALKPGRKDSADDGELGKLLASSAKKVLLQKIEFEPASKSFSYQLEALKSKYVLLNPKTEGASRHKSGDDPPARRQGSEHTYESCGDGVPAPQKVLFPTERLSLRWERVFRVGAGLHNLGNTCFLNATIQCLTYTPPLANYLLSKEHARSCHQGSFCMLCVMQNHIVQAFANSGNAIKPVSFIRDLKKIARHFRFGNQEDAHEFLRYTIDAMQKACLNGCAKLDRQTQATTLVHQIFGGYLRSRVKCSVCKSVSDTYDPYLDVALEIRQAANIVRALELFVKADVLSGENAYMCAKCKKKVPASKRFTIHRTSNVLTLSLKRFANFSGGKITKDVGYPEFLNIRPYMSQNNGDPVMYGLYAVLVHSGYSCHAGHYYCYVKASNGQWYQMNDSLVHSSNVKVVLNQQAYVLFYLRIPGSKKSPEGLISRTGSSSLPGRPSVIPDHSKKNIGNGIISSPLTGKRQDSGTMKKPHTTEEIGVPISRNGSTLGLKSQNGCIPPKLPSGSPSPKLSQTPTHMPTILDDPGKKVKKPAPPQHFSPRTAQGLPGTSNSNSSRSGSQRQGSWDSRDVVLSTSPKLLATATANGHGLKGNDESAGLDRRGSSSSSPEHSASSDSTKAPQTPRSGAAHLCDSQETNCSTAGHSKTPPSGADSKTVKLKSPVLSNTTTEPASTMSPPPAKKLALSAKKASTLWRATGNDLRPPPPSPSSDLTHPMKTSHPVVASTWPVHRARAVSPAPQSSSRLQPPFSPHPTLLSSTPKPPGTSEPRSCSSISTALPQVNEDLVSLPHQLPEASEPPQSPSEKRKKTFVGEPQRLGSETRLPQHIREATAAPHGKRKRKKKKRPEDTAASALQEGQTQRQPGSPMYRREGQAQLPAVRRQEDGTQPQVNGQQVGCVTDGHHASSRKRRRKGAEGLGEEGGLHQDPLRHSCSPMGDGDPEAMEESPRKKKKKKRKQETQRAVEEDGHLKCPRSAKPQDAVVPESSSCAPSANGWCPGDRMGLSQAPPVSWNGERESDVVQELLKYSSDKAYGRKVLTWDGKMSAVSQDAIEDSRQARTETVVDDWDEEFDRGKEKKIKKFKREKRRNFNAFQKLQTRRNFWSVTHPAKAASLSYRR
Summary of the method: as §1

USP38 = molecular target: T2, USP38 (UniProt Q8NB14)
T2 sequence (whole entry): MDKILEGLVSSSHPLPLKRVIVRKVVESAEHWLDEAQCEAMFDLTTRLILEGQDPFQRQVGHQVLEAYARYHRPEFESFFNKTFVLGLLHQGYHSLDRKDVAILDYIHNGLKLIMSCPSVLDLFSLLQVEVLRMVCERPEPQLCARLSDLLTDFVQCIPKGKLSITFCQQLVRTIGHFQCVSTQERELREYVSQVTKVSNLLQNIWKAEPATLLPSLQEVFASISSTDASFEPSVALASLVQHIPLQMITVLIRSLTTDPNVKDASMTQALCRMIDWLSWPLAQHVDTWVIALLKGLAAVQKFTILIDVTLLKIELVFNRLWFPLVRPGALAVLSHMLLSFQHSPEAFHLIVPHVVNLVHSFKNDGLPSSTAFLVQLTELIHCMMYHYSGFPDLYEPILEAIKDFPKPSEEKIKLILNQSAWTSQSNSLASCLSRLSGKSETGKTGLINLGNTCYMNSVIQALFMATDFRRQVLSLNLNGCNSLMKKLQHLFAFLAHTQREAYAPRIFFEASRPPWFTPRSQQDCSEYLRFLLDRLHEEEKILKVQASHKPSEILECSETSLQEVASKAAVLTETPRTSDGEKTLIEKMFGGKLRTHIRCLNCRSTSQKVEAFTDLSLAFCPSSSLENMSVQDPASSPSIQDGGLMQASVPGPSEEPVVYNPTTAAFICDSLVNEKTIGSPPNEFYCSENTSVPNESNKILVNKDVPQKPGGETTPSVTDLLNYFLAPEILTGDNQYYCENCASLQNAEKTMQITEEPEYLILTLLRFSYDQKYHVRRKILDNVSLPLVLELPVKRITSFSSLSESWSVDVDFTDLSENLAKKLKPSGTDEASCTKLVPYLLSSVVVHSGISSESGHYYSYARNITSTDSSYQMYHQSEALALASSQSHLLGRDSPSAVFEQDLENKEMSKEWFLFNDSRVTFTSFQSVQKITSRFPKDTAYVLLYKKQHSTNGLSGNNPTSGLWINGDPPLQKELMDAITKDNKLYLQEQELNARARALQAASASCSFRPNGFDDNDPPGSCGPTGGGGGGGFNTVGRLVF
Summary of the method: as §1

USP39 = molecular target: T3, USP39 (UniProt Q53GS9)
T3 sequence (whole entry): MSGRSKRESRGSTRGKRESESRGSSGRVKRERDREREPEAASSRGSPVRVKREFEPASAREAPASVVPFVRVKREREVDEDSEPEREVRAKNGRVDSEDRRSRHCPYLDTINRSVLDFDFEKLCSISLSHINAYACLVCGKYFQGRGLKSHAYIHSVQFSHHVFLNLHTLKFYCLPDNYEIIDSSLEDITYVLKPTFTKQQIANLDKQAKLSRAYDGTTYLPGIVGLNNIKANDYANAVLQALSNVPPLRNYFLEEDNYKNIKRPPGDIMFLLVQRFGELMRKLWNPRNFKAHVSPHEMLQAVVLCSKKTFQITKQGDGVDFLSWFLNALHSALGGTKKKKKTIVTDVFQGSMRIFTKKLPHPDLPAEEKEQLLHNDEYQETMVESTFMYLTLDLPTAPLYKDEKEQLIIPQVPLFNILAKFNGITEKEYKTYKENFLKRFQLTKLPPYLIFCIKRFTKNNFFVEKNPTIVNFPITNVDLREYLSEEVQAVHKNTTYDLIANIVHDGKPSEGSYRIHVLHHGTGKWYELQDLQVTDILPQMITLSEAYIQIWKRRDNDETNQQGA
Summary of the method: as §1

USP4 = molecular target: T4, USP4 (UniProt Q13107)
T4 sequence (whole entry): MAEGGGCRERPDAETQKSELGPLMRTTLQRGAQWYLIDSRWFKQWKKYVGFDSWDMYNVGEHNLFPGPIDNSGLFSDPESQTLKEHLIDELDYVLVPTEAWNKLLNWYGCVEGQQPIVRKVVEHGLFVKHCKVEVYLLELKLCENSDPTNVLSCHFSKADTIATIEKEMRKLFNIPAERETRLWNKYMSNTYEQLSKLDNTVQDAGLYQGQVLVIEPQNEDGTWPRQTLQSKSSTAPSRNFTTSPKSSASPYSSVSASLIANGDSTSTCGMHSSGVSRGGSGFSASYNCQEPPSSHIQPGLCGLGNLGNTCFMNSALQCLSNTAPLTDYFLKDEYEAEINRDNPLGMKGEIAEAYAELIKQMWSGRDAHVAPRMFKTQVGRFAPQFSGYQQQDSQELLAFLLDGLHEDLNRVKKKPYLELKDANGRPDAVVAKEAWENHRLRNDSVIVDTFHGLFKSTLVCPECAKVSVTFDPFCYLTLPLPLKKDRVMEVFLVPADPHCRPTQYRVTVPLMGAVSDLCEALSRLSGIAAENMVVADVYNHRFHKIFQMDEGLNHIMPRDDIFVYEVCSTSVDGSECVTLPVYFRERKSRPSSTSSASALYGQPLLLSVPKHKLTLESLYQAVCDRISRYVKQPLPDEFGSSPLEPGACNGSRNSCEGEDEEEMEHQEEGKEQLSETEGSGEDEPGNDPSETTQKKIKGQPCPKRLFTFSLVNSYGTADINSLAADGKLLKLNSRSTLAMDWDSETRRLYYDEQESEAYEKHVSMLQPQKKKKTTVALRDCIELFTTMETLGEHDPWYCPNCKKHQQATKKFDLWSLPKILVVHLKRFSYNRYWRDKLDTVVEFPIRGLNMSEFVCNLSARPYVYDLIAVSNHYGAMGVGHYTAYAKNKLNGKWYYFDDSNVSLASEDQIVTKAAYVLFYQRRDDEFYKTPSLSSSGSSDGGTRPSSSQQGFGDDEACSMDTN
Summary of the method: as §1

Measured: log2 ratio of Biotin-Ahx-Ub-VS probe labelling

Chain of USP34 (Q70CQ2 whole entry, the tested form may be a part): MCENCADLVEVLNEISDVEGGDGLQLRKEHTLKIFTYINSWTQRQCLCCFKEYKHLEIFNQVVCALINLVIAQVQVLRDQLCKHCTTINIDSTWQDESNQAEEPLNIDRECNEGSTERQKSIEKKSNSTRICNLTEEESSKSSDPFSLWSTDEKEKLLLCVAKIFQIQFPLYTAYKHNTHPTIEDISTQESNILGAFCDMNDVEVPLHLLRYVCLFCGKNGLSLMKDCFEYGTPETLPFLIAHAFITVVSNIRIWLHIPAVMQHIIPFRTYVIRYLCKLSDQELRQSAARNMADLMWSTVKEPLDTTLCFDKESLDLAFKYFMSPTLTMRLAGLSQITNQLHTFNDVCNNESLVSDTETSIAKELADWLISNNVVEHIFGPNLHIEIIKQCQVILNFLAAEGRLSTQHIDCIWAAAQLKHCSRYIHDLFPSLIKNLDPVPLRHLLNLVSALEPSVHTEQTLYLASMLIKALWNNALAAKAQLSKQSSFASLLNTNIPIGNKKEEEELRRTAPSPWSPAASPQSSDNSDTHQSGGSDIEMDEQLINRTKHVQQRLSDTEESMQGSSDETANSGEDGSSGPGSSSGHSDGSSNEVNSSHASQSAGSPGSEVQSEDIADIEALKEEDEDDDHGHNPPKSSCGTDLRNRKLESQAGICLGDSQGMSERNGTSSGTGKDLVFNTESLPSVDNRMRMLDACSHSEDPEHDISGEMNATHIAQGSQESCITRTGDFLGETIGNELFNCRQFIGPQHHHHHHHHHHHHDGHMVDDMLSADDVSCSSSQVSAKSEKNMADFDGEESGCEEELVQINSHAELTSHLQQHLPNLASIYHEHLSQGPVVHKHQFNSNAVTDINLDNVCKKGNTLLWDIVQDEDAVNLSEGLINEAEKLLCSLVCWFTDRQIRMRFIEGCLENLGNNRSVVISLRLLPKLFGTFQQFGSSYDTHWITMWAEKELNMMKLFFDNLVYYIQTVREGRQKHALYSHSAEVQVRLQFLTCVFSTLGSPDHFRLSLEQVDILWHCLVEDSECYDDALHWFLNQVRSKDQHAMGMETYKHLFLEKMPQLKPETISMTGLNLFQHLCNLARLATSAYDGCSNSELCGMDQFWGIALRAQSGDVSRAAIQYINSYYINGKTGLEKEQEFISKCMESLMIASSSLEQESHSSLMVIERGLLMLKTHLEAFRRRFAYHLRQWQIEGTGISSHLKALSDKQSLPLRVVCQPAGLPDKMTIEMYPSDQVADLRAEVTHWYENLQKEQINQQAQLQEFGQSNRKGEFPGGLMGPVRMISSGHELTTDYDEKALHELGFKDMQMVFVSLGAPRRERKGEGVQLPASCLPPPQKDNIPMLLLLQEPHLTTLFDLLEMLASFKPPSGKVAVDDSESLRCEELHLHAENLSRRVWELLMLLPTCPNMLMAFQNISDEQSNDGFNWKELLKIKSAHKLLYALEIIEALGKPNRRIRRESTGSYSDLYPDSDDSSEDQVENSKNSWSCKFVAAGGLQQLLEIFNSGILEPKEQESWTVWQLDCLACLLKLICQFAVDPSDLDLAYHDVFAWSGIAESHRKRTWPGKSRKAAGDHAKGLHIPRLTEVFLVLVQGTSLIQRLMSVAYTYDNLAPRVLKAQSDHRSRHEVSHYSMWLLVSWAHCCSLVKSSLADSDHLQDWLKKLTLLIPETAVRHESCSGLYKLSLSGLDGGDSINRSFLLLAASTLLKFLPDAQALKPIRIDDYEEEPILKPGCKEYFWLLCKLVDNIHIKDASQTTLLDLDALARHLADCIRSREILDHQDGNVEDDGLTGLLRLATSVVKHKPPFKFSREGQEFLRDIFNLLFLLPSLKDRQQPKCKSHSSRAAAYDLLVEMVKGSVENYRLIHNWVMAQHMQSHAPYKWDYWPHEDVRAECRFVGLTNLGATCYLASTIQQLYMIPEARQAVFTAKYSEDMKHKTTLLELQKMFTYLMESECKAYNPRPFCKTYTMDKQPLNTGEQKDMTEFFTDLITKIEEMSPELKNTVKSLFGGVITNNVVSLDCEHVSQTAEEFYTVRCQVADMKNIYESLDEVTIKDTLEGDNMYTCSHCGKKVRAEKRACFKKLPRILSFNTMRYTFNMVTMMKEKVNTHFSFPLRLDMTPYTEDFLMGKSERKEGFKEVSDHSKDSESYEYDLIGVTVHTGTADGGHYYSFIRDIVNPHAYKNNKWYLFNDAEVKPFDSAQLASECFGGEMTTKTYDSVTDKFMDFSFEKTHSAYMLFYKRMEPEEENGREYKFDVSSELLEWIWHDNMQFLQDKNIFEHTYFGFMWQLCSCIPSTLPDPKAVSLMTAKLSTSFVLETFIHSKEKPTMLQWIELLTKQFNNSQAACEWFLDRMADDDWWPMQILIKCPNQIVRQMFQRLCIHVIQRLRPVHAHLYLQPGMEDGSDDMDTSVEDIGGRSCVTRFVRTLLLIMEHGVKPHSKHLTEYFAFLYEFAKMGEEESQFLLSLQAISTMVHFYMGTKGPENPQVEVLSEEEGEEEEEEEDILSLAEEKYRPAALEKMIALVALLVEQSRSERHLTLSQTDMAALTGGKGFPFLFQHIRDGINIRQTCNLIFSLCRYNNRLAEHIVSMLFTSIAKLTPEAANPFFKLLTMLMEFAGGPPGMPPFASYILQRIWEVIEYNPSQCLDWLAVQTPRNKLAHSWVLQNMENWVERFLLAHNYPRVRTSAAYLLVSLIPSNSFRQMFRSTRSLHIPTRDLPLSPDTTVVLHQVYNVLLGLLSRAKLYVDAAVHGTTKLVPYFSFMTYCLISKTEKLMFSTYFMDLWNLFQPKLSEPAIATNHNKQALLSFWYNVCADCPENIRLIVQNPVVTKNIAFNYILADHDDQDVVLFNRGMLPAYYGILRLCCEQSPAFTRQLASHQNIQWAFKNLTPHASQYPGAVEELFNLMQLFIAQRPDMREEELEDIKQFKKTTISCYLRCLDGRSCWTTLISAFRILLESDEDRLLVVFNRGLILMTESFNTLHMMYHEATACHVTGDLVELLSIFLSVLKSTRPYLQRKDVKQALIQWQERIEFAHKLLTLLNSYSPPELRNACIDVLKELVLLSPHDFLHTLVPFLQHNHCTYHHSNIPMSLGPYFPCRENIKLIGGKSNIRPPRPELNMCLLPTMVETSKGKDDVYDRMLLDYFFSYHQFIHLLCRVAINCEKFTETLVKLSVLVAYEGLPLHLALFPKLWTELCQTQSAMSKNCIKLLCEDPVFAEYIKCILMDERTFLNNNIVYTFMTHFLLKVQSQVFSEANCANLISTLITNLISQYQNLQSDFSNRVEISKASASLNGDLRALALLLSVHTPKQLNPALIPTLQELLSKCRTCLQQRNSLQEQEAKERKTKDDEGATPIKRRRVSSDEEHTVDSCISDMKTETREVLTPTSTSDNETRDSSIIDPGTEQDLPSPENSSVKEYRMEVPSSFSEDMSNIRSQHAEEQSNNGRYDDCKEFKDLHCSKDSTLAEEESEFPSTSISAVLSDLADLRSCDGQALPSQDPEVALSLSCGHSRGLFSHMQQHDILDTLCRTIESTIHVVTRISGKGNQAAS

O=C(CCl)NCCc1cccc2ccccc12
inactive: USP34 -0.192 | USP36 -0.0173 | USP38 0.0792 | USP39 -0.0508 | USP4 0.143
